In the library only some 11% were active in any assay of this set; here they are far more common.
L3MBTL1 inh = blocks human L3MBTL1; actives 0.66% (n = 230,000); AlphaScreen L3MBTL1–H3K9me1 peptide binding; AID 485360; Q9Y468; Potency, µM (top dose mostly 57.1 µM), inactives show at the highest dose activity, negative = inhibition, most hits filed as inhibitors; note: % is set by controls: 0 for no effect and ±100 for the full control effect; nearly all actives have a fitted effect of over 60% in size
Target sequence (Q9Y468 whole entry, looked up): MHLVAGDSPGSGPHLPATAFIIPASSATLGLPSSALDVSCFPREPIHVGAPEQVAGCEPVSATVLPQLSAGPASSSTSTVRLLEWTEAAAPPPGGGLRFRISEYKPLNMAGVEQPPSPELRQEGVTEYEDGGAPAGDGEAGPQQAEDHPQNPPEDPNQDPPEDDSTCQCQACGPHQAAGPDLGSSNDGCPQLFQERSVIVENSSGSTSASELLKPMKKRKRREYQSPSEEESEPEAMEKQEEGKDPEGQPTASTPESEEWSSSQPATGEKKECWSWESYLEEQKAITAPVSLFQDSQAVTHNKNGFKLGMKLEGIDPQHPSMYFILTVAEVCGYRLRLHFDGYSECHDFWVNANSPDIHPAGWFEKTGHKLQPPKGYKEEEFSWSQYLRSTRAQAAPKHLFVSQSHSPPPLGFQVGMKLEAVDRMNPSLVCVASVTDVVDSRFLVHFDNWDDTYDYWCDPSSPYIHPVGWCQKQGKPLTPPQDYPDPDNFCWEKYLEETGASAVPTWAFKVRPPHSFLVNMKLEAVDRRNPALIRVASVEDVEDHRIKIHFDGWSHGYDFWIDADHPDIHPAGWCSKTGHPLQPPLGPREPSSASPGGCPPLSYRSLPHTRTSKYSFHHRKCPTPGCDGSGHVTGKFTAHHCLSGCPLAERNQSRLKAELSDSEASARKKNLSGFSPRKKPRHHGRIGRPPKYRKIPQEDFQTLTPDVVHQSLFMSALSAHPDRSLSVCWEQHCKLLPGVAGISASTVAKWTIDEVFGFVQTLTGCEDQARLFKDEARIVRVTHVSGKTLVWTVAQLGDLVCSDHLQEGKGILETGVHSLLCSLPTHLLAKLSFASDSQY
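L3MBTL1 (50 nM) pre-complexed 30 min with biotinylated H3(1-15)K9me1 peptide (75 nM), then compounds added for 30 min at room temperature; AlphaScreen streptavidin donor/nickel chelate acceptor beads (10 ug/mL final) read after 30 min dark incubation.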
G9a block = blocks human histone lysine methyltransferase G9a; actives 8.8% (n = 350,000); G9a H3K9 monomethylation, AlphaScreen, 2 h; Q96KQ7; Potency, µM (highest dose often 102 µM), for the others: at the top dose activity, negative = inhibition, actives largely listed as inhibitors; note: % is set by controls: 0 for no effect and ±100 for the full control effect; nearly all actives have a fitted effect of over 75% in size
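AlphaScreen read-out: biotin-H3K9 peptide (500 nM) methylation by 20 nM enzyme with 20 uM SAM, 2 h at room temperature after 15 min compound preincubation; anti-monomethyl H3K9 antibody plus donor/acceptor beads, 10 min dark.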
HP1b chromo inh = blocks HP1-beta chromodomain binding to methylated histone tails; AlphaScreen HP1-beta / biotin-H3K9me3 peptide binding; AID 540317; actives 0.56% (n = 390,000); P83916; Potency, µM (titrated, usually from 114 µM), without a hit: at the highest dose activity change, negative = inhibition, most hits filed as inhibitors; note: nearly all actives have a fitted effect of over 70% in size
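HP1-beta protein (50 nM final) preincubated 30 min at room temperature with biotinylated H3(1-18)K9me3 peptide (50 nM) in PBS pH 7.4, 0.01% Tween-20, then compound added for 30 min. AlphaScreen streptavidin donor/nickel chelate acceptor beads (10 ug/mL final), 30 min dark, luminescence read.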
BAZ2B inh = blocks human BAZ2B; Q9UIF8; AlphaScreen BAZ2B-H3K14Ac peptide displacement; Potency, µM (doses to about 114 µM), without a hit: at the highest dose activity change, negative = inhibition, usual class: inhibitors; actives 4.4% (n = 360,000); note: % is set by controls: 0 for no effect and ±100 for the full control effect; nearly all actives have a fitted effect of over 60% in size
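AlphaScreen luminescence quantifies BAZ2B engagement of H3K14Ac peptide; the protein and biotinylated peptide are both at 50 nM final, buffer PBS pH 7.4 with 0.01% Tween-20, all steps at room temperature.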
JMJD2A Tudor = inhibitors of human JMJD2A Tudor domain; AID 504339; Potency, µM (top dose mostly 114 µM), for inactives: at the top dose activity change, negative = inhibition, actives largely listed as inhibitors; AlphaScreen JMJD2A-Tudor / H3K4me3 peptide binding; actives 4.4% (n = 390,000); note: % is set by controls: 0 for no effect and ±100 for the full control effect; nearly all actives have a fitted effect of over 50% in size
Starred values were filed as active, the others as inactive; ? = inconclusive; . = not tested or not shown; [ ] = dose if it differs, or a comment. Calls come from the whole dose curve; as a rule, active = well fitted inhibition curve with a large enough effect; inconclusive = small, poorly fitted or top-dose-only effect; inactive = no such curve, though single readings can be large or run the other way. Potency is the fitted concentration of half-maximal effect.

SMILES	L3MBTL1 inh	G9a block	HP1b chromo inh	BAZ2B inh	JMJD2A Tudor
Cc1ccccc1Nc1nnc(SCC(=O)c2ccc(O)cc2O)s1	.	8.9µM*	-7%	-34%	-34%
CCOc1ncccc1C(=O)NNC(=O)c1cccc(S(=O)(=O)Nc2ccc(OC)cc2)c1	.	31%	28%	-4%	-10%
CC1(C)CC(=O)C(N=Nc2cccc(F)c2C#N)=C(O)C1	.	.	5%	?	-21%
O=C(N/N=C/c1ccc(N2CCOCC2)s1)c1ccccc1Cl	-17%	?	-22%	-34%	?
Cc1oc(C)c2c(=O)cc(-c3ccc4c(c3)OCO4)cc(OC(=O)c3ccccc3Br)c12	.	13µM*	-16%	?	?
O=C(O)c1nc(N2CCCC2)ncc1Cl	.	5%[12.7 µM]	37%	-35%	-19%
O=[N+]([O-])c1cc(S(=O)(=O)Nc2ccccc2)ccc1Nc1ccccc1	.	.	?	.	22µM*
COC(=O)c1ccc2c(c1)N(CC(=O)Nc1cccc(C(F)(F)F)c1)C(=O)c1ccccc1S2	.	9%[59 µM]	13%[57 µM]	-3%	-15%
CCN(CC)C(=O)[C@H]1C[C@H](CC(=O)NCc2ccco2)C(=O)N2CCc3c([nH]c4cc(-c5ccco5)ccc34)[C@]12C	-39%	.	?	.	50µM*
COC(=O)c1ccc(N2CCOCC2)c(NC(=O)Nc2cccc(OC)c2)c1	2%	45µM*	-2%	5%	-8%
CCc1ccc(NC(=O)CNC(=O)[C@@H]2Cc3ccccc3CN2C(=O)OC(C)(C)C)cc1	.	16%[0.0925 µM]	39%	-15%	-10%
CCOc1ccc(NC(=O)c2c(NC(=O)Cc3ccccc3)sc3c2CCCC3)cc1	.	13%[59 µM]	28%	-1%	-10%
N#CC1=C(C2CC2)CC(c2ccccc2)C(C#N)=C1N (stereo not drawn)	-7%	50µM*	52%	1%	-8%
CC(C)C(=O)OCc1cn(-c2ccc(Cl)c(Cl)c2)nn1	19%	26%	-4%	66%	22µM*
CCOC(=O)c1c(C)[nH]c(C)c1S(=O)(=O)N1CCC(C(=O)NCc2ccc(OC)cc2)CC1	.	-2%[59 µM]	3%	3%	89µM*
Cc1cc(N2C(=O)C(O)=C(C(=O)c3ccco3)C2c2ccc([N+](=O)[O-])cc2)no1 (stereo not drawn)	.	89µM*	3%	?	-14%
COc1ccc(N=Nc2nc(-c3ccccc3)c(-c3ccccc3)[nH]2)cc1	16µM*	16µM*	28µM*	8.9µM*	8.9µM*
CCOc1ccc(CN2CCN(Cc3[nH]c4ccccc4c3C)CC2CCO)cc1 (stereo not drawn)	-2%	6%[12.7 µM]	-9%	?	?
CCOC(=O)Cc1ccc(NC(=O)N2CC(C)Oc3ccc(Cl)cc32)cc1 (stereo not drawn)	.	-23%[59 µM]	58%	-3%	4%
COCCn1c(SCC(=O)NC2CCCCC2)nc2c(c1=O)SCC2	.	8%	19%	-22%	-19%
COc1cc(F)c(S(=O)(=O)N2CCN(S(=O)(=O)c3ccco3)CC2)c(F)c1	.	.	.	.	-20%
S=c1[nH]nc(-c2ccccn2)n1/N=C/c1ccco1	20µM*	.	23%	8.9µM*	7.1µM*
CCOC(=O)C1CCCN(C(=O)Cc2ccc(Cl)cc2)C1 (stereo not drawn)	.	2%[59 µM]	27%	2%	15%
Cc1cc(Br)c(NC(=O)COC(=O)CC2CC3CCC2C3)c(Br)c1 (stereo not drawn)	1%	.	38%	.	-3%
Cn1cccc1CC(=O)N/N=C/C=C/c1ccco1	25µM*	13µM*	?	56µM*	?
SMILES	L3MBTL1 inh	G9a block	HP1b chromo inh	BAZ2B inh	JMJD2A Tudor
Cc1c(NC(=S)/C=C2\N(C)c3ccccc3C2(C)C)c(=O)n(-c2ccccc2)n1C	-6%	32µM*	?	?	-26%
COc1ccc(N2CCC(CNC(=S)Nc3cccc(C)c3)C2)cc1 (stereo not drawn)	?	?	?	13µM*	45µM*
COc1cc2c(cc1OC)CN(C(=O)CCNC(=O)c1ccc(Br)cc1)CC2	-3%	?	15%	-4%	-7%
CN(C)CCCNC(=O)c1cc(C(=O)c2ccccc2)c[nH]1	.	0%[2.33 µM]	20%	0%	-11%
O=C(CCc1cn(Cc2ccccc2F)c2ccccc12)NCc1ccc(Cl)cc1	.	-8%[59 µM]	34%	-12%	-5%
COC(=O)Cn1c2ccccc2c2nc(=O)cc(C)n21	.	-3%	41%	9%	-15%
CCCn1c(N)c(C(=O)CN(C)CC(=O)Nc2cc(C)ccc2C)c(=O)[nH]c1=O	2%	50µM*	25%	-5%	-4%
CCCCCCC(=O)Cc1cc(OC)c(OC)cc1C=C(C(=O)OCC)C(=O)OCC	5%	40µM*	.	3%	.
OCCN1CCN(CCSc2ccccc2)CC1	9%	?	0%	-17%	28µM*
CCOc1ccc2cc(C3CC(c4ccco4)=NN3S(C)(=O)=O)c(=O)[nH]c2c1 (stereo not drawn)	.	.	?	-32%	50µM*
Cc1cc(Cl)ccc1OCC(=O)N(Cc1ccco1)C1CCS(=O)(=O)C1 (stereo not drawn)	-7%	-23%	21%	-32%	-10%
O=C1c2cc(O)cc(O)c2C(=O)c2c1cc(O)c([C@@H](CO)CCO)c2O	.	.	?	.	79µM*
Cc1ccc(NC(=O)C(c2ccccc2)N2Cc3ccccc3C2=O)cc1Cl (stereo not drawn)	.	5%[59 µM]	7%	-28%	-24%
CCOC(=O)c1cnc2ccccc2c1Nc1ccc(N2CCOCC2)cc1	.	?	-14%	?	?
Cc1cccc(C(c2sc3nc(-c4ccco4)nn3c2O)N2CCN(Cc3ccccc3)CC2)c1 (stereo not drawn)	.	-43%[59 µM]	35%	-29%	-31%
CCC(Sc1nc2nccnc2c(=O)n1Cc1ccc(OC)cc1)C(=O)NC1CCCCC1 (stereo not drawn)	.	11%[59 µM]	35%	-11%	6%
Cc1ccc(CNC(=O)CSC2=Nc3ccccc3N=C(c3ccc(F)cc3)C2)cc1	.	-5%[59 µM]	11%[57 µM]	-12%	-6%
CCC1CCCCN1C(=O)CSc1nc2ncccc2[nH]1 (stereo not drawn)	.	.	?	-27%	50µM*
COc1ccc(N2C3=C(CC4=C2CC(C)(C)CC4=O)C(=O)CC(C)(C)C3)cc1	2%	?	-5%	0%	?
Cc1cc(C(=O)N/N=C/c2ccco2)n[nH]1	31%	5%	24%	11%	-5%
Cc1ccc(C2CC(=O)N(Cc3ccccc3F)c3c2c(C)nn3-c2nc(C)cc(C)n2)cc1 (stereo not drawn)	.	-21%[59 µM]	60%	-22%	-12%
O=C(c1ccc(-c2ccc([N+](=O)[O-])cc2)o1)N1CCCCCCC1	-20%	-4%[12.7 µM]	?	40µM*	56µM*
COc1ccc(NC(=O)/C(Cl)=C(/Cl)S(=O)Cc2ccccc2Cl)cn1 (stereo not drawn)	-11%	10µM*	-19%	-16%	-21%
CC1CCN(C2=C(NS(=O)(=O)c3ccccc3)C(=O)c3ccccc3C2=O)CC1	11µM*	4µM*	14µM*	6.3µM*	14µM*
O=[N+]([O-])c1ccc(Nc2ccc(F)cc2)cc1	.	9%	21%	-17%	-17%
Cc1ccccc1NC(=O)Cn1c(SCC(=O)Nc2ccc(F)cc2)nc2ccccc21	.	4%[12.7 µM]	43%	-16%	4%
O=C(O)c1cccc(S(=O)(=O)Nc2cc(Cl)ccc2Cl)c1	1%	-41%	19%	0%	-7%
O=C(NC(=S)NNC(=O)c1ccccc1[N+](=O)[O-])c1ccc(Br)cc1	8%	8.9µM*	-15%	7%	-26%
